Unmarked numbers belong to inactive results.
Experiments:
Assay in all cases: log2 ratio of Biotin-Ahx-Ub-VS probe labelling (fragment/DMSO); higher = less target engagement (more negative = stronger competition), active = hit call of the paper (q ≤ 0.05, log2 ratio ≤ -1)
Details in all cases: compound concentration: 200 uM; treatment time: 3 h
[1] = biological target: T1, OTUD6B (UniProt Q8N6M0)
T1 sequence (whole entry): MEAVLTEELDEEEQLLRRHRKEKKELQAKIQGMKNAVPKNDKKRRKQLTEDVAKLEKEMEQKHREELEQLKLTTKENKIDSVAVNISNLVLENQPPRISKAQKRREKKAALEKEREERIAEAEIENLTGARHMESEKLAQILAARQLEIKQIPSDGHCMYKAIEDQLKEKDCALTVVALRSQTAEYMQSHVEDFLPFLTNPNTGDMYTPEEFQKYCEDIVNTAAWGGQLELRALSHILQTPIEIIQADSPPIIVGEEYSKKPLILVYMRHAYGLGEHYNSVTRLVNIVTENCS
Outline: (§1)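 In triplicate, 495 µg of HEK293T lysate per sample was incubated with fragment at 200 µM or vehicle for 3 h. Biotin-Ahx-Ub-VS was then added to 0.5 µM final for 1 h, and labelled DUBs were captured with NeutrAvidin, digested with LysC and trypsin, and measured by diaPASEF LC-MS/MS. Data are average log2 fragment/vehicle ratios by unpaired t-test from global-median-normalised Spectronaut label-free quantities, restricted to proteins with ≥2 unique peptides.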

[2] = biological target: T2, OTUD7B (UniProt Q6GQQ9)
T2 sequence (whole entry): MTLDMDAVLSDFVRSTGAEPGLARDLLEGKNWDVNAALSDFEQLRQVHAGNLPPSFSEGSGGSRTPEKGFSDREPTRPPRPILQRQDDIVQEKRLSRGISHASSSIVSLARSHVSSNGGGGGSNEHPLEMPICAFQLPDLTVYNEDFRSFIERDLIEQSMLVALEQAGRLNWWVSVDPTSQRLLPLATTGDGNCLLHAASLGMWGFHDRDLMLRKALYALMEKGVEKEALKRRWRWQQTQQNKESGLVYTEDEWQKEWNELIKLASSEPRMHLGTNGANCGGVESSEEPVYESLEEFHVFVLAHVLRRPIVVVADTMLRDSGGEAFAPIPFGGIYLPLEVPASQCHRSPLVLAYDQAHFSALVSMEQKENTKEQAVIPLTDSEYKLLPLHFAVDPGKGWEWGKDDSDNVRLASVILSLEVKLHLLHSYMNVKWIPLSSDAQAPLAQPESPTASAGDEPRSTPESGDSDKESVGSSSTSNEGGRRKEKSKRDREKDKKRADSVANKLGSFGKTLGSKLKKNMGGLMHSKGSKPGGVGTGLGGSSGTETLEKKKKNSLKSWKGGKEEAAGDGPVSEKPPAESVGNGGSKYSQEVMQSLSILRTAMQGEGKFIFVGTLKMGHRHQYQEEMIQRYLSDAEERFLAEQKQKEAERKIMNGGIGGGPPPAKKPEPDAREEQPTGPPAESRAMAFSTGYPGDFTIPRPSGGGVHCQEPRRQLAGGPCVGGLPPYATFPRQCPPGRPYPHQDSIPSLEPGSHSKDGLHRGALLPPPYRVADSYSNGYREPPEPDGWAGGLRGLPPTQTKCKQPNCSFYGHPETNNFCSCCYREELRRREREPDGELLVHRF
Outline: as §1

[3] = biological target: PRPF8 (UniProt Q6P2Q9)
Outline: as §1

[4] = biological target: T3, PSMD7 (UniProt P51665)
T3 sequence (whole entry): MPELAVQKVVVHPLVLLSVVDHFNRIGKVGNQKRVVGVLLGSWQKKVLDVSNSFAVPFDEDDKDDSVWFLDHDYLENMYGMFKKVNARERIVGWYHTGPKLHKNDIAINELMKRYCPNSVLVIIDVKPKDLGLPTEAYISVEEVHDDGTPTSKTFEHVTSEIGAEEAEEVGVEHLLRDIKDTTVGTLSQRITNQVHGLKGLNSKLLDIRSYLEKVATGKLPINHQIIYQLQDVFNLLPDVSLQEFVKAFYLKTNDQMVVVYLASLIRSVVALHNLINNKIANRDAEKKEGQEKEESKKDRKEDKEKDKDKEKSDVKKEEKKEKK
Outline: as §1

[5] = biological target: UCHL1 (UniProt P09936)
Outline: as §1

[6] = biological target: T4, UCHL3 (UniProt P15374)
T4 sequence (whole entry): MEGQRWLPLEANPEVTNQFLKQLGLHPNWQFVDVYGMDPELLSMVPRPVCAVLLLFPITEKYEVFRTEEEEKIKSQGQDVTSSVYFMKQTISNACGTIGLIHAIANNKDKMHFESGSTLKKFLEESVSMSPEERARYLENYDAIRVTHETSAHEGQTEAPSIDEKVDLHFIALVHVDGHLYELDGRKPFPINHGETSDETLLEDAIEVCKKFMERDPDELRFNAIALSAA
Outline: as §1

[7] = biological target: T5, UCHL5 (UniProt Q9Y5K5)
T5 sequence (whole entry): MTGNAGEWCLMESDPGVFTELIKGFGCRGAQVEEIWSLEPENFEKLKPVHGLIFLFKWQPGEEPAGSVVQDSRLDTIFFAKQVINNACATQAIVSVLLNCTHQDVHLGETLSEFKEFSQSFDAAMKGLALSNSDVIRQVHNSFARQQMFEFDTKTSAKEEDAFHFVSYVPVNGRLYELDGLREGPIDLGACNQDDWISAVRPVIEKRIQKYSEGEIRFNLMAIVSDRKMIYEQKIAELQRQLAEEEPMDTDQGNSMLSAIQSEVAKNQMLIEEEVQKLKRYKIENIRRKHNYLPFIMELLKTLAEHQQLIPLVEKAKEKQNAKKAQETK
Outline: as §1

[8] = biological target: USP10 (UniProt Q14694)
Outline: as §1

[9] = biological target: T6, USP15 (UniProt Q9Y4E8)
T6 sequence (whole entry): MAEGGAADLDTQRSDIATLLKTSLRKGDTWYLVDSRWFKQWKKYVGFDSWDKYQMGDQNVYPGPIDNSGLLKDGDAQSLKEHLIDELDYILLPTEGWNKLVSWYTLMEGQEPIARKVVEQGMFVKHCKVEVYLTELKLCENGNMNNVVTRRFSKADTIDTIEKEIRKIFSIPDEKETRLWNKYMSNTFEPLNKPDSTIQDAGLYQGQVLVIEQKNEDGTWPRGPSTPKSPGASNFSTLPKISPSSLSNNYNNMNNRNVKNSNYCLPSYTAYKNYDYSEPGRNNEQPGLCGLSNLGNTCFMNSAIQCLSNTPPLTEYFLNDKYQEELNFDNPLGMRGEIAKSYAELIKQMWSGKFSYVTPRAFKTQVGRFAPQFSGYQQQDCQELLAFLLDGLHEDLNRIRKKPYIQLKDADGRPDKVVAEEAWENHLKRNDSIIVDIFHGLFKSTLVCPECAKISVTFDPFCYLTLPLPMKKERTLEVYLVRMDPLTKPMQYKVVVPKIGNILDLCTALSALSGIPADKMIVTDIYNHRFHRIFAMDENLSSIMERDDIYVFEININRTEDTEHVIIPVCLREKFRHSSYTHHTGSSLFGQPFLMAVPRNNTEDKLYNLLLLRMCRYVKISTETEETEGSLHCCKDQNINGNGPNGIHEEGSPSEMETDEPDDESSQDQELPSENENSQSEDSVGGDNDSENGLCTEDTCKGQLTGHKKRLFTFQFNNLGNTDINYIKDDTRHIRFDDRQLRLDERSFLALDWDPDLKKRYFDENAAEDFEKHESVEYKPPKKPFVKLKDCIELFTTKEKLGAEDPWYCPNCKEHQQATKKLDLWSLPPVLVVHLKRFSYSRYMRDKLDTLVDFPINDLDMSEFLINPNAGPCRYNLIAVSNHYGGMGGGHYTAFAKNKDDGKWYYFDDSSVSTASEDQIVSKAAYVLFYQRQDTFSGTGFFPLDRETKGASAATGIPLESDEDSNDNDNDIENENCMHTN
Outline: as §1

[10] = biological target: USP16 (UniProt Q9Y5T5)
Outline: as §1

USP16, sequence (Q9Y5T5 whole entry, looked up): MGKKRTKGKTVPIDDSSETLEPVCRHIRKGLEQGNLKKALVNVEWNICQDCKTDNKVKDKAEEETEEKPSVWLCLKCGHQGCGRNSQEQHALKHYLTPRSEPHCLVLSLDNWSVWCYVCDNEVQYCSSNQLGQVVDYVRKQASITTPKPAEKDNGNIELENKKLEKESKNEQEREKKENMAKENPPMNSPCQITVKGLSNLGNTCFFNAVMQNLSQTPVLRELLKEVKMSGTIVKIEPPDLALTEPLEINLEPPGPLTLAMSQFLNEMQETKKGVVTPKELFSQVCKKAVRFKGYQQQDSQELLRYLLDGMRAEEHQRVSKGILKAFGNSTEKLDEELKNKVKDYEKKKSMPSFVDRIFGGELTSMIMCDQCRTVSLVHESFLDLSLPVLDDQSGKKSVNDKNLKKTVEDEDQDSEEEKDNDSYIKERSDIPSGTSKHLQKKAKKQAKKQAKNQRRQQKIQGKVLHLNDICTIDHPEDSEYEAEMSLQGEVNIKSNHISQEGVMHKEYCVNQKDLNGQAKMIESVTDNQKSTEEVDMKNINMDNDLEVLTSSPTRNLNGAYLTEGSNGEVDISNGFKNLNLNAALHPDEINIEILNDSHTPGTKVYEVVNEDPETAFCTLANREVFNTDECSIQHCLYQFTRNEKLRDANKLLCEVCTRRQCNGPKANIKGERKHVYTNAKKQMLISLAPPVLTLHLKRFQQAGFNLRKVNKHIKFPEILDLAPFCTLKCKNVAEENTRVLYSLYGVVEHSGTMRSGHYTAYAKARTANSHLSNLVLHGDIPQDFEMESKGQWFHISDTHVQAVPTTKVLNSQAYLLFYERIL
UCHL1, sequence (P09936 whole entry, looked up): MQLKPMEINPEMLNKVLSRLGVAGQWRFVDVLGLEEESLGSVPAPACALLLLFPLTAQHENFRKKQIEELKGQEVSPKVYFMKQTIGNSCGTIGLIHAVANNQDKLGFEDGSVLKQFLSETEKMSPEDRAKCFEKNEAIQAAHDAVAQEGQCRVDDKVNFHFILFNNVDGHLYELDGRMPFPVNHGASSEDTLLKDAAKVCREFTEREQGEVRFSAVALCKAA
USP10, sequence (Q14694 whole entry): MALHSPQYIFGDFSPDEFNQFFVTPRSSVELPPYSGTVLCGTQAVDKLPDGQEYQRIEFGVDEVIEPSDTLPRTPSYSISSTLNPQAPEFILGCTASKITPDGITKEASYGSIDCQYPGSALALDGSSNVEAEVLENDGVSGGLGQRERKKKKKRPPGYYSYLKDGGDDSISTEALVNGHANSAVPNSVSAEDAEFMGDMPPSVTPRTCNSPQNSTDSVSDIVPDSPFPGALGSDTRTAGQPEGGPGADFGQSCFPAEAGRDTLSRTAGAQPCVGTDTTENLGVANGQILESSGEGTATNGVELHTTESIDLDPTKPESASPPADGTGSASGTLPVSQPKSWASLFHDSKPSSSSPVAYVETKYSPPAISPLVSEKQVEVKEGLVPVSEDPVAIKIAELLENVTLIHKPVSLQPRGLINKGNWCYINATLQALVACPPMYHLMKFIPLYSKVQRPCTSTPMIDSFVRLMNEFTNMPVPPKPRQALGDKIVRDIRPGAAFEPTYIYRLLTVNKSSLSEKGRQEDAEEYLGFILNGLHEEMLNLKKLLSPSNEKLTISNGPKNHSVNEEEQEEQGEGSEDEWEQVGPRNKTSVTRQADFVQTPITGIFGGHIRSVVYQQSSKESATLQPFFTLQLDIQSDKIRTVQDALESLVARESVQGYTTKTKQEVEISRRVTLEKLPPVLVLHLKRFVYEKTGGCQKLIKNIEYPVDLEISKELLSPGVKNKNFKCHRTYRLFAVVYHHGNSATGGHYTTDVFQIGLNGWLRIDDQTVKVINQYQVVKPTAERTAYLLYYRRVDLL

With `O=C(CCl)N1CCC(O)(Cc2ccc(F)cc2)C1` (stereo not given) the “log2 ratio of Biotin-Ahx-Ub-VS probe labelling” value (“log2 ratio” below) [1] was 0.0617, the “log2 ratio” value [2] was -0.082 and the “log2 ratio” value [3] was -0.0432. The “log2 ratio” value [4] was -0.209, the “log2 ratio” value [5] was -1.12 (active) and the “log2 ratio” value [6] was 0.0281. The “log2 ratio” value [7] was 0.116, the “log2 ratio” value [8] was -0.309 and the “log2 ratio” value [9] was -0.149. The “log2 ratio” value [10] was 0.246.

Source: the supplement of paper PMC11732987, “Enantioselective OTUD7B fragment discovery through chemoproteomics screening and high-throughput optimisation” (Communications Chemistry, 2025)
